Experimental data: PubChem BioAssay
Calls of active or inactive are those of the source. Unless noted, how the calls were made is not given here.

How the values were obtained:
[1] = HepG2 liver cancer cell viability effects, profiling panel, resazurin fluorescence, 24 h, PK04 Diversity Set (AID 1172); conditions: higher = more signal
[2] = basal S. cerevisiae growth modulation, no modifier, primary screen, OD600, strain BY4716, 24 h, basal condition (AID 1173); conditions: OD600, 24 h, higher = more signal, called active from +8 up or from −8 down
[3] = MM1S myeloma cell viability, profiling panel, resazurin fluorescence, basal, 24 h, PK04 Diversity Set (AID 1174); conditions: higher = more signal, called active from +8 up or from −8 down;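 further: MM1S multiple myeloma cell line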
[4] = target: Dihydroorotate dehydrogenase (quinone), mitochondrial (Plasmodium falciparum (isolate 3D7)) (UniProt Q08210); assay: PfDHODH enzyme inhibitors, primary screen, biochemical, C-terminal His tag, absorbance 600 nm (AID 1175); conditions: DCIP absorbance 600 nm, higher = more signal, called active from +8 up or from −8 down;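 further: recombinant parasite enzyme with a five histidine tag at its C terminus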
Dihydroorotate dehydrogenase (quinone), mitochondrial (Plasmodium falciparum (isolate 3D7)), sequence (Q08210 whole entry, looked up): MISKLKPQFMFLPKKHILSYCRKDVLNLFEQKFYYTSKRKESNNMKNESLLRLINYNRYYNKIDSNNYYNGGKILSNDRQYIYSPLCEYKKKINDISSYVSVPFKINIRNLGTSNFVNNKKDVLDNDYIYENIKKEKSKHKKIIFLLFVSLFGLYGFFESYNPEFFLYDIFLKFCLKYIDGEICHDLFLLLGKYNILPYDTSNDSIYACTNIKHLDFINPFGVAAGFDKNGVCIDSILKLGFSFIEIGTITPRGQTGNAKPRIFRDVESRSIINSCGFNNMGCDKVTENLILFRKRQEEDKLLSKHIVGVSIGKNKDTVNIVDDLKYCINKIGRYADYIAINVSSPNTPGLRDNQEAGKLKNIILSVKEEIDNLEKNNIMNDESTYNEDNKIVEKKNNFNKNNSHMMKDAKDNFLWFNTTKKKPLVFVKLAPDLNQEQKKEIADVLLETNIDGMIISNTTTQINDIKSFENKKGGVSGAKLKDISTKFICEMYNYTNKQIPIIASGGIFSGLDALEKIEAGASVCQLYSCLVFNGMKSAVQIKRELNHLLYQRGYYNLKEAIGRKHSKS

[5] = P. aeruginosa biofilm formation inhibitors, primary screen, strain PAO1, LB-PBS medium, absorbance 600 nm (AID 1176); conditions: P. aeruginosa PAO1 growth/biofilm, A600, 12 h; higher = more signal
[6] = S. cerevisiae RM11-1a growth modifiers, primary screen, strain RM11-1a, OD600, basal, 24 h (AID 1177); conditions: OD600, 24 h, higher = more signal, called active from +8 up or from −8 down;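 further: cultures grown under basal conditions with no added stressor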
[7] = E. coli acrAB mutant growth effects, primary screen, E. coli filamentation inducers, strain DRC39, OD650, 24 h (AID 1178); conditions: higher = more signal, called active from +8 up or from −8 down;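 further: growth measured as culture turbidity by optical density at 650 nm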
[8] = E. coli acrAB mutant growth effects, primary screen, E. coli filamentation inducers, strain DRC39, OD650, 48 h (AID 1179);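 further: screen aims at cell division blockers that make cells filament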; conditions: E. coli DRC39 delta-acrAB growth, higher = more signal, called active from +8 up or from −8 down
[9] = RPMI8226 myeloma cell viability, profiling panel, resazurin fluorescence, basal, 24 h, PK04 Diversity Set (AID 1180); conditions: higher = more signal;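 further: RPMI8826 multiple myeloma cell line at 5000 cells per well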
[10] = target: E3 ubiquitin-protein ligase XIAP (Homo sapiens) (UniProt P98170); assay: XIAP binders, primary screen, biophysical, small-molecule microarray, fluorescence 635 nm (AID 1181); conditions: small-molecule microarray binding, higher = more signal;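 further: score merges 667 nm emission and signal to noise over triplicate slides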
E3 ubiquitin-protein ligase XIAP (Homo sapiens), sequence (P98170 whole entry, looked up): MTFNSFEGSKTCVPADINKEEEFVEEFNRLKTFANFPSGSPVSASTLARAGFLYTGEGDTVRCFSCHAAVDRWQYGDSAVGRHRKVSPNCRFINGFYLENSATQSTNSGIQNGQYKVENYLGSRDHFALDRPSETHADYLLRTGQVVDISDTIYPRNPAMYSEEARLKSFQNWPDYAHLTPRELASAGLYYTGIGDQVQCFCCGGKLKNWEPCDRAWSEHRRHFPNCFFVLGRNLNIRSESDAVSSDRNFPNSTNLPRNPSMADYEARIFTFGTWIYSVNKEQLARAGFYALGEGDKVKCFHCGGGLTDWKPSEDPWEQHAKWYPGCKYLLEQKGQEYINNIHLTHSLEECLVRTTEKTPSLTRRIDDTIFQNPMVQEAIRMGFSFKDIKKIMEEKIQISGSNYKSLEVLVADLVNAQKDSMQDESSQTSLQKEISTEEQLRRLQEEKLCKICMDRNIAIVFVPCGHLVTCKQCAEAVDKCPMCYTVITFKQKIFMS

[11] = system: XIP peptide (Xip251-270) binding; assay: small-molecule binders of XIP peptide, primary screen, biochemical, small-molecule microarray, fluorescence 635/667 nm, 0.1 µg/mL protein (AID 1182); conditions: fluorescent protein binding, 635 nm, higher = more signal, called active from +8 up or from −8 down
XIP peptide (Xip251-270) = assay: small-molecule binders of XIP peptide, primary screen, biochemical, small-molecule microarray, fluorescence 635/667 nm, 0.5 µg/mL protein (AID 1183); conditions: small-molecule microarray binding, fluorescence 635 nm; higher = more signal
[12] = Plasmodium falciparum growth inhibition, primary screen, strain 3D7, DAPI fluorescence, 100 nL (AID 1184);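 further: parasites grown inside human red blood cells in medium with human serum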; conditions: P. falciparum 3D7 growth, 3 d, higher = more signal
[13] = target: Homeobox protein Hox-A13 (Mus musculus) (UniProt Q62424); assay: inhibitors of HoxA13-DNA binding, primary screen, biochemical, fluorescence polarization, labeled oligonucleotide (AID 1185); conditions: 15 min, higher = more signal, called active from +8 up or from −8 down
Homeobox protein Hox-A13 (Mus musculus), sequence (Q62424 whole entry, looked up): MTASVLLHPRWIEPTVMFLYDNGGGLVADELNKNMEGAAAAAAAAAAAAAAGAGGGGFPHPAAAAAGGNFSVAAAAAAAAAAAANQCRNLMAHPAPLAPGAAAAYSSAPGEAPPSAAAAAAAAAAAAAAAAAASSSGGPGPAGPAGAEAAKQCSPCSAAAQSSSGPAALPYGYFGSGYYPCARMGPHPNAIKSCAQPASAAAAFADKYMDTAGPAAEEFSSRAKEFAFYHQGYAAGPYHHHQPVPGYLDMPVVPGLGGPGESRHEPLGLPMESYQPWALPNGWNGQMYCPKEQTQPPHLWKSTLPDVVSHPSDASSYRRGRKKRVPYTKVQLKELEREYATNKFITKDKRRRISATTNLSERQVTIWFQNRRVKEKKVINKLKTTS

[14] = inhibitors of hydroxyurea-induced Chk1 phosphorylation, primary screen, imaging, HeLa, phospho-Chk1 antibody, percent positive cells (AID 1186); conditions: hydroxyurea-induced phospho-Chk1 immunofluorescence imaging, higher = more signal
[15] = inhibitors of hydroxyurea-induced Chk1 phosphorylation, primary screen, imaging, HeLa, phospho-Chk1 nuclear intensity (AID 1187); conditions: hydroxyurea-induced phospho-Chk1 immunofluorescence imaging, higher = more signal

Compound | z-score [1] | z-score [2] | z-score [3] | composite z-score [4] | z-score [5] | z-score [6] | z-score [7] | z-score [8] | z-score [9] | composite z-score [10] | composite z-score [11] | composite z-score (XIP peptide (Xip251-270)) | z-score [12] | z-score [13] | z-score [14] | z-score [15]
COCCOC(=O)N1C(=O)[C@@]2(c3cc(C#CCNC(N)=O)ccc31)[C@H](C(=O)N1CCN(c3ncccn3)CC1)[C@H]1C(=O)O[C@H](c3ccccc3)[C@H](c3ccccc3)N1[C@@H]2c1ccc(OCCO)cc1 | -0.488 | 1.51 (inactive) | -0.814 (inactive) | -0.0103 (inactive) | 2.43 (inactive) | 2.16 (inactive) | 0.142 (inactive) | 0.567 (inactive) | -0.83 | 0.0627 | 0.0897 (inactive) | 0.697 | -0.939 | 0.245 (inactive) | 0.138 (inactive) | 0.0943 (inactive)
CC(CO)N1C(=O)[C@@H]2C3C(=O)OCCC/C=C\[C@H]3OC23C=CCN(C(C)(C)C)C(=O)[C@@H]13 (stereo not given in full) | -0.181 | -0.382 (inactive) | -0.261 (inactive) | -4.03 (inactive) | 0.727 (inactive) | -0.0192 (inactive) | 0.855 (inactive) | 0.956 (inactive) | -0.178 | 0.801 | 0.453 (inactive) | -0.0516 | 0.67 | -4.72 (inactive) | -0.423 (inactive) | -1.21 (inactive)
CCCC[C@@H]1C[C@H]1[C@@H](NC(=O)c1ccco1)c1ccccc1C(F)(F)F | -0.153 | 1.67 (inactive) | -1.25 (inactive) | -0.265 (inactive) | -0.0298 (inactive) | -0.064 (inactive) | -0.714 (inactive) | -0.127 (inactive) | -0.594 | 0.271 | 0.259 (inactive) | -0.623 | -0.7 | 2.24 (inactive) | 0.445 (inactive) | -0.353 (inactive)
C=CC(=C)[C@H]1Oc2ccccc2S(=O)(=O)N2CCC[C@@H]12 | -0.702 | -3 (inactive) | -0.205 (inactive) | 0.742 (inactive) | -0.389 (inactive) | -0.377 (inactive) | -0.553 (inactive) | -0.84 (inactive) | -0.973 | -0.02 | 0.323 (inactive) | -0.253 | -0.0753 | -1.9 (inactive) | 0.142 (inactive) | 0.342 (inactive)
COC(=O)[C@@]1(Cc2ccc(OC)cc2)[C@H]2c3cc(C(=O)N4CCCC4)n(CCN4CNCC4=O)c3C[C@H]2CN1C(=O)c1ccccc1 | -0.66 | 0.818 (inactive) | -0.359 (inactive) | 0.0916 (inactive) | 1.68 (inactive) | 1.22 (inactive) | -0.146 (inactive) | -0.199 (inactive) | 0.0221 | 0.778 | 0.281 (inactive) | -0.35 | -1.8 | -4.34 (inactive) | 0.525 (inactive) | 0.163 (inactive)
C=CCNC(=O)[C@@H]1[C@H]2C(=O)O[C@H](c3ccccc3)[C@H](c3ccccc3)N2[C@H](c2ccc(OCCO)cc2)[C@@]12C(=O)Nc1ccc(C#CCC(C(=O)OC)C(=O)OC)cc12 | 0.874 | 1.12 (inactive) | -6.55 (inactive) | -4.92 (inactive) | 1.89 (inactive) | 2.26 (inactive) | 0.196 (inactive) | 0.286 (inactive) | -5.98 | 0.132 | 1.21 (inactive) | 0.905 | -2.22 | -1.05 (inactive) | 0.222 (inactive) | 0.477 (inactive)
COc1ccc(CCNC(=O)[C@@H]2c3ccccc3C(=O)N(Cc3ccccc3Cl)[C@H]2c2ccc(CO)cc2)cc1 | 0.891 | -0.541 (inactive) | 0.258 (inactive) | 0.0856 (inactive) | 0.416 (inactive) | 0.394 (inactive) | -0.258 (inactive) | -0.457 (inactive) | 0.883 | -0.102 | 0.187 (inactive) | 0.431 | 0.263 | -3.28 (inactive) | 0.139 (inactive) | 0.595 (inactive)
C[N+](C)(C)CCCCNC(=O)[C@H]1C[C@H]2C(=O)N3CCC[C@H]3C(=O)N2[C@H]1c1cccc(OCCO)c1 | -2.49 | 1.43 (inactive) | -1.12 (inactive) | -30.8 (active) | 0.628 (inactive) | 0.647 (inactive) | 0.66 (inactive) | 0.629 (inactive) | -0.951 | 0.261 | 0.265 (inactive) | -0.465 | 1.2 | -2.27 (inactive) | -0.302 (inactive) | -0.124 (inactive)
COC(=O)[C@@]1(Cc2ccc(OC)cc2)[C@H]2c3cc(C(=O)N(C)C)n(Cc4ccc(S(C)(=O)=O)cc4)c3C[C@H]2CN1C(=O)c1ccccc1 | 0.0042 | 0.0274 (inactive) | -0.19 (inactive) | -1.4 (inactive) | 2.2 (inactive) | -2.36 (inactive) | 0.366 (inactive) | -0.441 (inactive) | 0.766 | -0.0139 | 1.64 (inactive) | 0.233 | -0.0665 | -5.38 (inactive) | -0.907 (inactive) | -1.03 (inactive)
O=C(c1ccccc1)N1Cc2ccccc2C[C@@]2(COC(c3ccc(OCCCO)cc3)=N2)C1=O | 1.05 | -0.264 (inactive) | 0.26 (inactive) | 0.574 (inactive) | 0.248 (inactive) | 2.02 (inactive) | -0.0674 (inactive) | -0.564 (inactive) | 0.263 | -0.231 | 1.45 (inactive) | 0.751 | -2.26 | -4.77 (inactive) | -0.221 (inactive) | 0.159 (inactive)
